# Hit rate of the full screen: of about 640,000 compounds, about 9,300 (1.5%) were called active. The sample holds actives, similar compounds and a random draw of the others, so the mix is not that of the screen. Values without a mark were called inactive. No stated cut-off is given here; in the data, active means inhibition above about 32%; inactive means the rest.
# Test: TEAD-YAP interaction inhibition, primary screen, TEAD-YAP interaction inhibitor project, luminescence, HEK-TIYL cells (AID 1259422);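 further: 0% = median of test compound wells and 100% = reference inhibitor wells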
# Details: TEAD-Gal4/YAP UAS-luciferase luminescence, at 9.12 µM, active compounds read high
row,SMILES,inhibition
1,CCOc1ccc(C2C(C(=O)NC)=C(C)Nc3nc4ccccc4n32)cc1OC (stereo not given),-6.37%
2,CCN(CC)CCCNCc1ccc(F)cc1Cl,-3.24%
3,COC1CCN(c2ncn(-c3ccc(Nc4nccc(-c5cncc(N6CCOCC6)c5)n4)cc3)n2)CC1,51.5% (active)
4,CN(C)CCNc1ccnc2c(-c3cccc(O)c3)cnn12,2.13%
5,C/C(=N\NC(=O)c1ccc(CSc2nc(C)cc(C)n2)cc1)c1ccccc1O,10.2%
6,COC(=O)c1sc(NC(=O)c2ccncc2)c(C#N)c1C,-4%
7,COc1ccc(C)cc1NC(=O)CN1C(=O)C(C)N(c2ccc(C)cc2)C1=O (stereo not given),8.14%
8,Cc1ccc2nc(C3CCN(CC(=O)NCc4ccccc4)CC3)[nH]c2c1,7.44%
9,CCn1cc(CN[C@H]2C[C@H]3C(=O)N[C@@H](Cc4ccc(O)cc4)C(=O)N3C2)c(C)n1,9.24%
10,Cc1ccc(NC(=O)c2ccc(C#N)cc2)c(C(=O)c2ccccc2)c1,4.87%
11,O=c1c(-c2ccon2)coc2cc(O)ccc12,-4%
12,Cc1nc2ccc(C(=O)OCC(=O)c3ccc([N+](=O)[O-])cc3)cc2nc1C,3.04%
13,O=C(Cc1ccc([N+](=O)[O-])cc1)Nc1ccccc1Cl,-21.8%
14,COc1ccc(-c2noc(CCC(=O)N(C)C)n2)cc1,-26.2%
15,CC(=O)c1c(C)oc2c1cc(NS(=O)(=O)c1ccc(C)cc1)c1ccccc12,62.9% (active)
16,CC(=O)C(C)(C)OC(=O)Nc1nccs1,4.65%
17,Cc1ccc(NC(=O)c2cc(S(=O)(=O)N3CCC(C)CC3)ccc2F)cc1F,-4.47%
18,Cc1cc(C(=O)COC(=O)c2cc(Cl)cc(Cl)c2N)c(C)n1CC1CCCO1 (stereo not given),7.73%
19,Cc1ccc(Nc2ncccc2C(=O)N2CCCC2)c(C)c1,-3.43%
20,N#C/C=C(/CC(O)(c1nc2ccccc2s1)C(F)(F)F)N1CCCC1 (stereo not given),2.12%
21,CN(C(=O)c1cccs1)C(Cc1ccccc1)C1CCN(C(=O)C2CCOC2)CC1 (stereo not given),-13%
22,COc1cc(NC(=O)CC(C)C)c(C(=O)O)cc1OC,12.1%
23,Fc1ccccc1CSc1nc(NCC2CCCO2)c2ccccc2n1 (stereo not given),0%
24,CC1=C(C(=O)Nc2cccc(Cl)c2)C(c2ccc([N+](=O)[O-])cc2)NC(=O)N1 (stereo not given),-2.46%

row,SMILES,inhibition
1,FC(F)(F)c1ccc(Cn2cnc3c(NCc4cccc(C(F)(F)F)c4)nc(Nc4ccc(N5CCOCC5)cc4)nc32)cc1,2.31%
2,Cc1ccc2[nH]c3c(c2c1)CCCC3NC=O (stereo not given),5.42%
3,CN(C)c1cccc(C(=O)N2CCN(c3cccc(Cl)c3)CC2)c1,32.4% (active)
4,Cc1cccc(-n2nc3c(c2NC(=O)c2ccc4c(c2)OCO4)CSC3)c1C,3.84%
5,N/C(=N\OC(=O)CCCOc1ccc(Cl)cc1Cl)c1nonc1N,-6.56%
6,O=C(NNS(=O)(=O)c1cccc([N+](=O)[O-])c1)C1CCCCC1,-1.44%
7,N#Cc1ccc(C(=O)Nc2ccc(Cc3ccncc3)cc2)c(F)c1,55.3% (active)
8,COCC1=C(C(=O)OC)C(c2ccc(Cl)cc2Cl)n2ncnc2N1 (stereo not given),-3.21%
9,CC(=O)Nc1ccc(-c2nc(-c3ccccc3)c3cc(C)ccc3n2)cc1,7.4%
10,OC[C@@H]1CCCN1c1ccnc2c(-c3cccc4ccccc34)cnn12,-40.1%
11,Cc1ccc(-c2cnn3c(NCc4ccc5c(c4)OCO5)ccnc23)cc1,-8.18%
12,CCOC(=O)c1cnc2c(Cl)c(Cl)ccc2c1NCCN(C)C,-5.54%
13,CCN(CC)C(=O)C1CCCN(c2ncnc3c2c(-c2ccccc2)cn3-c2cccc(Cl)c2)C1 (stereo not given),-12.8%
14,Cc1ccc(Nc2nc(N/N=C/c3ccccc3O)nc(N3CCOCC3)n2)cc1Cl,-11%
15,OCCNc1ncnc2nc(-c3ccccc3)[nH]c12,6.88%
16,COCCNc1c(-c2ccc(Cl)cc2)c(=O)c1=O,-4.73%
17,COc1ccc(-n2ncc3c(N4CCCC(C)C4)ncnc32)cc1 (stereo not given),94.8% (active)
18,Cc1cccc(N2C(N)=C(C#N)C(c3ccc(F)cc3)C3=C2CC(C)(C)CC3=O)c1 (stereo not given),-0.79%
19,CC(=O)NC(NC(C)=O)c1cccnc1,-0.95%
20,c1ccc2nc(-c3nc4ccccc4s3)ccc2c1,50.1% (active)
21,COc1ccc(C2=CC(c3ccc(OC)c(OC)c3)n3ncnc3N2)cc1OC (stereo not given),3.8%
22,c1ccc(Oc2ccc(-c3cnn4c(NCCCN5CCOCC5)ccnc34)cc2)cc1,42% (active)
23,COc1ccc(/C=C2/C(=N)N3C(=NC2=O)SN=C3S(=O)(=O)C(C)C)cc1OC,-1.31%
24,c1ccc(Cn2cc(-c3cnn4c(NCCCN5CCOCC5)ccnc34)cn2)cc1,-1.52%

row,SMILES,inhibition
1,CC(=O)Nc1ccc(Nc2cc(C)nc(-n3nc(C)cc3C)n2)cc1,36% (active)
2,O=C(NCCO)c1cccc(-c2cnn3c(N4CCCCC4CCO)ccnc23)c1 (stereo not given),-6.65%
3,COc1ccc2[nH]c(=O)c(CN(CCCO)Cc3nnnn3CC3CCCO3)cc2c1 (stereo not given),5.17%
4,Cn1nnnc1-c1ccc(Nc2nccc(-c3ccc(N4CCC(O)CC4)c(C#N)c3)n2)cc1,37.5% (active)
5,COc1ccc(Nc2cc(=O)oc3ccccc23)cc1,36.2% (active)
6,COc1ccc(-c2noc(CN(Cc3ccccc3)CC3CC3)n2)c(OC)c1OC,-11.8%
7,CCCOC(=O)c1ccc(NC(=O)c2cc(OC)c(OC)c(OC)c2)cc1,-1.39%
8,c1ccc(-c2noc(-c3cccs3)n2)nc1,33.7% (active)
9,COC(=O)c1sc(NC(=O)C2(C)CC2(Cl)Cl)c(C#N)c1C (stereo not given),38.3% (active)
10,c1cn(-c2ccc(Nc3nc4ncnc(NC5CC5)c4[nH]3)cc2)cn1,45.5% (active)
11,O=S(=O)(/C=C/c1ccccc1)N1CCN(CC(O)COCc2ccccc2)CC1 (stereo not given),1.15%
12,NC(=O)C1(N2CCCCC2)CCN(C(=O)Nc2ccc(Cl)cc2)CC1,3.68%
13,CCc1cc(=O)[nH]c(NC2CCN(S(=O)(=O)c3ccccc3)CC2)n1,4.67%
14,CCOC(=O)C1(Cc2cccc(F)c2)CCN(CCO)CC1,2.96%
15,O=c1cc(-c2ccccc2)sc2ccc(Cl)cc12,-23.1%
16,Cc1ccc2oc(-c3ccc(C)c(NC(=O)c4ccc([N+](=O)[O-])o4)c3)nc2c1,-28.6%
17,COc1ccc(N2CC(CNC(=O)c3cccs3)CC2=O)cc1 (stereo not given),6.17%
18,O=[N+]([O-])c1ccc(Cl)c(S(=O)(=O)n2nnc3ccccc32)c1,-1.22%
19,O=C(COC(=O)c1cc2ccccc2oc1=O)c1ccc(I)cc1,3.37%
20,N#Cc1c(-c2ccc(F)cc2)cc(C2CC2)nc1SCCN1C(=O)c2ccccc2C1=O,7.65%
21,O=C(Nc1ccc(Oc2ccccc2)cc1)c1ccc(F)c(S(=O)(=O)N2CCc3ccccc3C2)c1,-0.62%
22,CCOc1cc(C2Nc3ccccc3C(=O)N2c2ccc(OC)cc2)ccc1O (stereo not given),-26.9%
23,O=C(Nc1ccccc1F)c1cnc(N2CCN(c3ncccn3)CC2)c2ccccc12,25.2%
24,COc1ccc(C2/C(=C(\O)c3ccc(C)cc3)C(=O)C(=O)N2c2c(C)n(C)n(-c3ccccc3)c2=O)cc1 (stereo not given),-7.88%

row,SMILES,inhibition
1,CCOC(=O)CSc1ccc(C(=O)N2CCN(c3ccccc3OC)CC2)cc1[N+](=O)[O-],3.32%
2,CN(CC(=O)Nc1ccccc1F)CC(=O)Nc1ccccc1Br,-1.95%
3,CN(C)c1nc(N)nc(CSc2nnnn2-c2cccc3ccccc23)n1,35.1% (active)
4,Fc1cnc(Nc2ccc(N3CCNCC3)cc2)cc1-n1cnc(Nc2ccccc2)n1,64.6% (active)
5,CCOC(=O)C1=C(c2ccccc2)N=c2s/c(=C\c3ccc4c(c3)OCO4)c(=O)n2C1c1ccc(OC)c(OC)c1 (stereo not given),6.04%
6,Cn1c(=O)[nH]c(=O)c2c1nc(N(CCO)Cc1ccccc1)n2Cc1ccccc1Cl,-2.54%
7,CCN(CC)c1ccc(NC(=O)c2ccccc2O)cc1,-31.2%
8,CCN(Cc1ccccc1)Cc1ccc([N+](=O)[O-])cc1,10.2%
9,O=C(COc1ccccc1)N1CCN(c2ccccc2F)CC1,0.47%
10,CC(=O)Nc1ccc(NC(=O)CCCc2nc(-c3ccc(C(C)(C)C)cc3)no2)cc1,68.3% (active)
11,CSc1cccc(NC(=O)c2ncn[nH]2)c1,4.68%
12,c1ccc(Nc2nc(Nc3ccc(N4CCOCC4)cc3)nc3nc[nH]c23)cc1,24.1%
13,COCCNC(=O)c1ccc2c(c1)N=C(C)c1cc(Br)ccc1S2,52.5% (active)
14,O=C1CCCN1CCCNc1cc(N2CCN(c3ccccn3)CC2)ncn1,6.77%
15,O=C1C2CC=CCC2C(=O)N1c1ccc(N2C(=O)C3CC=CCC3C2=O)c(Cl)c1 (stereo not given),9.86%
16,CC(=O)Oc1cccc(C(=O)Nc2ccccc2Br)c1,14.5%
17,NC(=O)N/N=C/c1cn(-c2ccccc2)nc1-c1cc2ccccc2oc1=O,40.6% (active)
18,O=C(Nc1cccc(O)c1)c1cccnc1,24.2%
19,CCOc1ccc(NCCC(=O)c2ccc3c(c2)OCO3)cc1,6.84%
20,COC(=O)C1=CN(Cc2ccc(F)cc2)C=C(C(=O)OC)C1c1ccc(C)s1,3.1%
21,c1ccc2oc(=Nc3cccc4ccccc34)c(-c3nc4ccccc4[nH]3)cc2c1,41.4% (active)
22,O=C(N/N=C\c1cccc([N+](=O)[O-])c1)c1ccccc1I,-11.5%
23,CCN(CC)C(=O)c1cc2cc3ccc(OC)cc3nc2o1,58% (active)
